{
  "source": "ChEMBL document CHEMBL4513216",
  "about": "“Probing the Open Global Health Chemical Diversity Library for Multistage-Active Starting Points for Next-Generation Antimalarials” (ACS Infect Dis, 2020)",
  "note": "The whole screen tested about 69,000 compounds, of which about 8,600 (12%) showed an effect of 50% or more. The sample holds strong results, similar compounds and a random draw of the others, so the mix is not that of the screen.",
  "data": [
    {"system": "Plasmodium berghei", "assay": "Screen against P. berghei liver stage (PbLuc), transformed with Luciferase, at 10uM", "format": "functional, HepG2", "conditions": "tested at 10 uM", "units": {"INHIBITION": "%"}, "values": [
      {"smiles": "COc1ncccc1NC(=O)NC1CCCN(c2ncccn2)C1", "note": "(configuration not stated)", "INHIBITION": -19.9},
      {"smiles": "Cc1cc(=O)[nH]c(SCC(=O)N(C)CC2Cc3ccccc3CN2C)n1", "note": "(configuration not stated)", "INHIBITION": 50.2},
      {"smiles": "COc1ccccc1CC(=O)N1C[C@@H]2CC[C@H]1CN(Cc1cscn1)C2", "INHIBITION": 29.6},
      {"smiles": "CNC(=O)C1(c2cnccn2)CCCN1C(=O)c1ccc(OC)cc1", "note": "(configuration not stated)", "INHIBITION": 20.8},
      {"smiles": "CCN1CCC[C@@H]1CNC(=O)c1cc(COc2ccccc2)[nH]n1", "INHIBITION": 33.4},
      {"smiles": "CN(C)c1cccc(C(=O)N2CCn3c(nnc3C3CC3)C2)c1", "INHIBITION": 25.4},
      {"smiles": "CCN(CC)c1nc(C)cc(C(=O)Nc2cccc(C(N)=O)c2)n1", "INHIBITION": 25.3},
      {"smiles": "CS(=O)(=O)N1CC[C@]2(O)CCN(c3ccnc(N)n3)C[C@@H]2C1", "INHIBITION": 20.8},
      {"smiles": "CN(C)CCN1CCCC12CCN(C(=O)c1ccoc1)CC2", "INHIBITION": -44.2},
      {"smiles": "Cc1ccc(NC(=O)NCC2(N3CCOCC3)CCSC2)c(C)c1", "note": "(configuration not stated)", "INHIBITION": 74.2},
      {"smiles": "Cc1ccc(O[C@@H]2C[C@H]3CN(C(=O)Cc4ccccn4)CCN3C2)cc1", "INHIBITION": 84.7},
      {"smiles": "CCC(C(=O)N(C)CCC1=CCN(C)CC1)c1ccccc1", "note": "(configuration not stated)", "INHIBITION": 24},
      {"smiles": "Cc1nc[nH]c1CN1CCn2nc(CN3Cc4ccccc4C3)cc2C1", "INHIBITION": 22.8},
      {"smiles": "CC(C)c1nn(C)c(N(C)C)c1CNCC(O)COc1ccccc1", "note": "(configuration not stated)", "INHIBITION": -37.2},
      {"smiles": "O=C(c1ccc(Br)o1)N1CCCC(n2cncn2)C1", "note": "(configuration not stated)", "INHIBITION": 11.8},
      {"smiles": "O=C(NCCc1cccnc1)Nc1cc(C(F)(F)F)c[nH]c1=O", "INHIBITION": -12.6},
      {"smiles": "CN1CCN(C2CCN(CCOc3ccc(F)cc3)CC2)C1=O", "INHIBITION": 25.6},
      {"smiles": "O=C(c1ncncc1Cl)N1CCN(c2ccc(Cl)cc2)CC1", "INHIBITION": 44},
      {"smiles": "Cc1ccccc1C(=O)N1CCC2(CC1)CC(c1cnn(C)c1)CO2", "note": "(configuration not stated)", "INHIBITION": 53.2},
      {"smiles": "CCN(CC)CCCNC(=O)C(C)n1cc(Br)cn1", "note": "(configuration not stated)", "INHIBITION": -1.33},
      {"smiles": "CCOCCCNC(=O)c1cn(CC)nc1C", "INHIBITION": 11.8},
      {"smiles": "CCOC(=O)NCCC(=O)NCc1ccc(Oc2ccc(F)cc2)nc1", "INHIBITION": 61.5},
      {"smiles": "COCCOCC(=O)N1CCCC(c2ncc[nH]2)C1", "note": "(configuration not stated)", "INHIBITION": -45},
      {"smiles": "CCn1cc(NC(=O)NCC(O)COc2cccc(F)c2)cn1", "note": "(configuration not stated)", "INHIBITION": 23.2},
      {"smiles": "O=C(NCc1cncc2c1CCN(CC1CCOC1)C2)c1ccno1", "note": "(configuration not stated)", "INHIBITION": -0.813},
      {"smiles": "CC(C(=O)Nc1sccc1C(N)=O)N(C)CCOc1ccccc1", "note": "(configuration not stated)", "INHIBITION": 94},
      {"smiles": "CC(=O)N1CCCC1c1nnn2cc(-c3ccncc3)ccc12", "note": "(configuration not stated)", "INHIBITION": 61.9},
      {"smiles": "COCCN1CC(Nc2nc(C3CCCC3)nc3c2cnn3C)CC1=O", "note": "(configuration not stated)", "INHIBITION": 25.1},
      {"smiles": "O=C(c1ncncc1Cl)N1CCC2(CCCC2)CC1", "INHIBITION": 43.1},
      {"smiles": "CC(C)NC(=O)Nc1ncc(-c2cccnc2)s1", "INHIBITION": -42.9},
      {"smiles": "Cc1cc(-c2nn3c(C4CC4)nnc3s2)on1", "INHIBITION": -6.47},
      {"smiles": "Cc1ccc(S(=O)(=O)N2CCC(S(=O)(=O)c3nncn3C)CC2)cc1C", "INHIBITION": -0.554},
      {"smiles": "c1cc(C2CC2)n2cnc(C3CN(Cc4ccncc4)CCO3)c2c1", "note": "(configuration not stated)", "INHIBITION": 51.2},
      {"smiles": "Cc1nccc(CN2CC[C@H](Oc3cccc(F)c3)[C@@](C)(O)C2)n1", "INHIBITION": 38.7},
      {"smiles": "O=C(O)[C@]12CCCN(Cc3ccccc3)C[C@H]1CN(c1ncccn1)C2", "INHIBITION": 2.01},
      {"smiles": "Cc1nn2cnnc2c(C)c1CCC(=O)Nc1nnc(C(C)C)s1", "INHIBITION": -23.5},
      {"smiles": "CCSc1ccccc1C(=O)NCCN1CCC(c2cccs2)CC1", "INHIBITION": 38},
      {"smiles": "NCc1cnn(-c2ccccc2C(=O)NCCc2ccncc2)c1", "INHIBITION": 8.72},
      {"smiles": "c1cc(CN(CCCn2ccnc2)Cc2ccoc2)ccn1", "INHIBITION": 24.7},
      {"smiles": "CC(=O)N1CCCC(c2ccc(Cc3ccccc3)cn2)C1", "note": "(configuration not stated)", "INHIBITION": 37.6},
      {"smiles": "CC(C)N(C)C(=O)C1=NOC2(CCN(C(=O)c3cccn3C)C2)C1", "note": "(configuration not stated)", "INHIBITION": 13.3},
      {"smiles": "O=c1[nH]ccn1CCCN1CC=C(c2cnn(-c3ccccc3)c2)CC1", "INHIBITION": -95.3},
      {"smiles": "Cc1ccc(C(=O)Nc2ccc(N3CCCC3)cn2)cc1F", "INHIBITION": -6.12},
      {"smiles": "O=C(Nc1cccc(CNCc2cccnc2)c1)C1CCCC1", "INHIBITION": 39.65},
      {"smiles": "CC(C)(C)n1ncc2c1CCCC2NCc1cccc2c1OCCO2", "note": "(configuration not stated)", "INHIBITION": 35.9},
      {"smiles": "O=C(c1cccnc1)N(Cc1ccncc1)C1CC1", "INHIBITION": 14.8},
      {"smiles": "CCc1ccccc1OCCNCCc1c[nH]cn1", "INHIBITION": 51.3},
      {"smiles": "Cc1ccc(NCc2cc(C#N)ccc2F)cc1-n1nnnc1C", "INHIBITION": -3.83},
      {"smiles": "Cc1nc(CN)cc(NCc2ccccc2-n2cncn2)n1", "INHIBITION": 33.7},
      {"smiles": "CCc1ccccc1OCCN(C)C(=O)CN1CCCC1", "INHIBITION": 59.1},
      {"smiles": "COCCCN(C)[C@@H]1c2ccccc2C2(CCNCC2)[C@H]1O", "INHIBITION": 11.05},
      {"smiles": "CN(C)CCNc1ncccc1CNC(=O)Nc1cc(F)cc(F)c1", "INHIBITION": 55.6}
    ]}
  ]
}
